Laboratory results from the supplement of paper PMC7411054.

Legend:
Assay in all cases: phenotypically active (imaging signature differs from DMSO and reproducible) at any of 0.3-9 uM (binary (1 = active, 0 = inactive)); higher = active
Conditions in all cases: treatment time: 24 h
A549-ACTB-RAB5A = tested on: A549-ACTB-RAB5A
Summary of the method: (§1)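 After 24 h at 0.3, 1, 3 or 9 µM, with four wells per treatment, fifteen gene-edited A549, HepG2 and WPMY1 reporter lines carrying BFP, GFP and RFP/FusionRed were imaged live. Each well's live-cell features were expressed relative to solvent control wells. Deviation required ≥3 of 4 wells past the 95th percentile of control Euclidean distances, and reproducibility a median replicate Pearson correlation over the 95th percentile of non-replicates. Phenotypic activity rested on both.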

A549-CANX-COX4 = tested on: A549-CANX-COX4
Summary of the method: as §1

A549-GM130-SQSTM1 = tested on: A549-GM130-SQSTM1
Summary of the method: as §1

A549-TP53BP1-CLTA = tested on: A549-TP53BP1-CLTA
Summary of the method: as §1

A549-TUBA1B-RELA = tested on: A549-TUBA1B-RELA
Summary of the method: as §1

HepG2-ACTB-RAB5A = tested on: HepG2-ACTB-RAB5A
Summary of the method: as §1

HepG2-CANX-COX4 = tested on: HepG2-CANX-COX4
Summary of the method: as §1

HepG2-GM130-SQSTM1 = tested on: HepG2-GM130-SQSTM1
Summary of the method: as §1

HepG2-TP53BP1-CLTA = tested on: HepG2-TP53BP1-CLTA
Summary of the method: as §1

HepG2-TUBA1B-RELA = tested on: HepG2-TUBA1B-RELA
Summary of the method: as §1

WPMY1-ACTB-RAB5A = tested on: WPMY1-ACTB-RAB5A
Summary of the method: as §1

WPMY1-CANX-COX4 = tested on: WPMY1-CANX-COX4
Summary of the method: as §1

WPMY1-GM130-SQSTM1 = tested on: WPMY1-GM130-SQSTM1
Summary of the method: as §1

WPMY1-TP53BP1-CLTA = tested on: WPMY1-TP53BP1-CLTA
Summary of the method: as §1

WPMY1-TUBA1B-RELA = tested on: WPMY1-TUBA1B-RELA
Summary of the method: as §1

Measured: phenotypically active

NC(=O)c1ncn([C@@H]2O[C@H](CO)[C@@H](O)[C@H]2O)c1N
inactive: A549-ACTB-RAB5A 0 | A549-CANX-COX4 0 | A549-GM130-SQSTM1 0 | A549-TP53BP1-CLTA 0 | A549-TUBA1B-RELA 0 | HepG2-ACTB-RAB5A 0 | HepG2-CANX-COX4 0 | HepG2-GM130-SQSTM1 0 | HepG2-TP53BP1-CLTA 0 | HepG2-TUBA1B-RELA 0 | WPMY1-ACTB-RAB5A 0 | WPMY1-CANX-COX4 0 | WPMY1-GM130-SQSTM1 0 | WPMY1-TP53BP1-CLTA 0 | WPMY1-TUBA1B-RELA 0

CC(C)[C@](O)(c1ccc2cc(OC(F)F)c(OC(F)F)cc2c1)c1c[nH]nn1
inactive: A549-ACTB-RAB5A 0 | A549-CANX-COX4 0 | A549-GM130-SQSTM1 0 | A549-TP53BP1-CLTA 0 | A549-TUBA1B-RELA 0 | HepG2-ACTB-RAB5A 0 | HepG2-CANX-COX4 0 | HepG2-GM130-SQSTM1 0 | HepG2-TP53BP1-CLTA 0 | HepG2-TUBA1B-RELA 0 | WPMY1-ACTB-RAB5A 0 | WPMY1-CANX-COX4 0 | WPMY1-GM130-SQSTM1 0 | WPMY1-TP53BP1-CLTA 0 | WPMY1-TUBA1B-RELA 0

Cn1cnc2c(NCc3ccccc3)nc(NCCO)nc21 [Olomoucine]
inactive: A549-ACTB-RAB5A 0 | A549-CANX-COX4 0 | A549-GM130-SQSTM1 0 | A549-TP53BP1-CLTA 0 | A549-TUBA1B-RELA 0 | HepG2-ACTB-RAB5A 0 | HepG2-CANX-COX4 0 | HepG2-GM130-SQSTM1 0 | HepG2-TP53BP1-CLTA 0 | HepG2-TUBA1B-RELA 0 | WPMY1-ACTB-RAB5A 0 | WPMY1-CANX-COX4 0 | WPMY1-GM130-SQSTM1 0 | WPMY1-TP53BP1-CLTA 0 | WPMY1-TUBA1B-RELA 0

CC(=O)N[C@@H](CC(=O)O)C(=O)N[C@@H](CCC(=O)O)C(=O)O [Spaglumic acid]
inactive: A549-ACTB-RAB5A 0 | A549-CANX-COX4 0 | A549-GM130-SQSTM1 0 | A549-TP53BP1-CLTA 0 | A549-TUBA1B-RELA 0 | HepG2-ACTB-RAB5A 0 | HepG2-CANX-COX4 0 | HepG2-GM130-SQSTM1 0 | HepG2-TP53BP1-CLTA 0 | HepG2-TUBA1B-RELA 0 | WPMY1-ACTB-RAB5A 0 | WPMY1-CANX-COX4 0 | WPMY1-GM130-SQSTM1 0 | WPMY1-TP53BP1-CLTA 0 | WPMY1-TUBA1B-RELA 0

Cc1ccnn1-c1ccc(C(=O)N2CCN(S(=O)(=O)c3ccc(Cl)c(C(F)(F)F)c3)CC2)cc1
inactive: A549-ACTB-RAB5A 0 | A549-CANX-COX4 0 | A549-GM130-SQSTM1 0 | A549-TP53BP1-CLTA 0 | A549-TUBA1B-RELA 0 | HepG2-ACTB-RAB5A 0 | HepG2-CANX-COX4 0 | HepG2-GM130-SQSTM1 0 | HepG2-TP53BP1-CLTA 0 | HepG2-TUBA1B-RELA 0 | WPMY1-ACTB-RAB5A 0 | WPMY1-CANX-COX4 0 | WPMY1-GM130-SQSTM1 0 | WPMY1-TP53BP1-CLTA 0 | WPMY1-TUBA1B-RELA 0

O=C1CCC[C@@H]2[C@H]3CCC[N+]4([O-])CCC[C@@H](CN12)[C@@H]34 (stereo not given in full) [Oxymatrine]
inactive: A549-ACTB-RAB5A 0 | A549-CANX-COX4 0 | A549-GM130-SQSTM1 0 | A549-TP53BP1-CLTA 0 | A549-TUBA1B-RELA 0 | HepG2-ACTB-RAB5A 0 | HepG2-CANX-COX4 0 | HepG2-GM130-SQSTM1 0 | HepG2-TP53BP1-CLTA 0 | HepG2-TUBA1B-RELA 0 | WPMY1-ACTB-RAB5A 0 | WPMY1-CANX-COX4 0 | WPMY1-GM130-SQSTM1 0 | WPMY1-TP53BP1-CLTA 0 | WPMY1-TUBA1B-RELA 0

CN([C@H]1c2cc(OCCCC(F)(F)F)ccc2OC(C)(C)[C@@H]1O)S(C)(=O)=O
inactive: A549-ACTB-RAB5A 0 | A549-CANX-COX4 0 | A549-GM130-SQSTM1 0 | A549-TP53BP1-CLTA 0 | A549-TUBA1B-RELA 0 | HepG2-ACTB-RAB5A 0 | HepG2-CANX-COX4 0 | HepG2-GM130-SQSTM1 0 | HepG2-TP53BP1-CLTA 0 | HepG2-TUBA1B-RELA 0 | WPMY1-ACTB-RAB5A 0 | WPMY1-CANX-COX4 0 | WPMY1-GM130-SQSTM1 0 | WPMY1-TP53BP1-CLTA 0 | WPMY1-TUBA1B-RELA 0

C#C[C@]1(O)CC[C@H]2[C@@H]3CCc4cc(OC5CCCC5)ccc4[C@H]3CC[C@@]21C [quinestrol]
inactive: A549-ACTB-RAB5A 0 | A549-CANX-COX4 0 | A549-GM130-SQSTM1 0 | A549-TP53BP1-CLTA 0 | A549-TUBA1B-RELA 0 | HepG2-ACTB-RAB5A 0 | HepG2-CANX-COX4 0 | HepG2-GM130-SQSTM1 0 | HepG2-TP53BP1-CLTA 0 | HepG2-TUBA1B-RELA 0 | WPMY1-ACTB-RAB5A 0 | WPMY1-CANX-COX4 0 | WPMY1-GM130-SQSTM1 0 | WPMY1-TP53BP1-CLTA 0 | WPMY1-TUBA1B-RELA 0

C[C@]12CC[C@@H]3c4ccc(OS(=O)(=O)O)cc4CC[C@H]3[C@@H]1CCC2=O [estrone sulfuric acid]
inactive: A549-ACTB-RAB5A 0 | A549-CANX-COX4 0 | A549-GM130-SQSTM1 0 | A549-TP53BP1-CLTA 0 | A549-TUBA1B-RELA 0 | HepG2-ACTB-RAB5A 0 | HepG2-CANX-COX4 0 | HepG2-GM130-SQSTM1 0 | HepG2-TP53BP1-CLTA 0 | HepG2-TUBA1B-RELA 0 | WPMY1-ACTB-RAB5A 0 | WPMY1-CANX-COX4 0 | WPMY1-GM130-SQSTM1 0 | WPMY1-TP53BP1-CLTA 0 | WPMY1-TUBA1B-RELA 0

CCOCCn1c(N2CCCN(C)CC2)nc2ccccc21 [emedastine]
inactive: A549-ACTB-RAB5A 0 | A549-CANX-COX4 0 | A549-GM130-SQSTM1 0 | A549-TP53BP1-CLTA 0 | A549-TUBA1B-RELA 0 | HepG2-ACTB-RAB5A 0 | HepG2-CANX-COX4 0 | HepG2-GM130-SQSTM1 0 | HepG2-TP53BP1-CLTA 0 | HepG2-TUBA1B-RELA 0 | WPMY1-ACTB-RAB5A 0 | WPMY1-CANX-COX4 0 | WPMY1-GM130-SQSTM1 0 | WPMY1-TP53BP1-CLTA 0 | WPMY1-TUBA1B-RELA 0

CC(C)C1=CC2=CCC3[C@](C)(CCC[C@]3(C)C(=O)O)C2CC1 (stereo not given in full) [Abietic Acid]
inactive: A549-ACTB-RAB5A 0 | A549-CANX-COX4 0 | A549-GM130-SQSTM1 0 | A549-TP53BP1-CLTA 0 | A549-TUBA1B-RELA 0 | HepG2-ACTB-RAB5A 0 | HepG2-CANX-COX4 0 | HepG2-GM130-SQSTM1 0 | HepG2-TP53BP1-CLTA 0 | HepG2-TUBA1B-RELA 0 | WPMY1-ACTB-RAB5A 0 | WPMY1-CANX-COX4 0 | WPMY1-GM130-SQSTM1 0 | WPMY1-TP53BP1-CLTA 0 | WPMY1-TUBA1B-RELA 0

Brc1c(NC2=NCCN2)ccc2nccnc12 [brimonidine]
inactive: A549-ACTB-RAB5A 0 | A549-CANX-COX4 0 | A549-GM130-SQSTM1 0 | A549-TP53BP1-CLTA 0 | A549-TUBA1B-RELA 0 | HepG2-ACTB-RAB5A 0 | HepG2-CANX-COX4 0 | HepG2-GM130-SQSTM1 0 | HepG2-TP53BP1-CLTA 0 | HepG2-TUBA1B-RELA 0 | WPMY1-ACTB-RAB5A 0 | WPMY1-CANX-COX4 0 | WPMY1-GM130-SQSTM1 0 | WPMY1-TP53BP1-CLTA 0 | WPMY1-TUBA1B-RELA 0
